# This excerpt belongs to a sample that is enriched for hits.
# Methyltransferases – Primary Screen for Target Class Profiling of Small Molecule Inhibitors of Methyltransferases; purified enzyme, MTase-Glo SAH luminescence; hits give low values; actives 3.9% (n = 25,000); calls only at 40 µM; call rule not given here
#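 Each enzyme was reacted with SAM and its substrate, with compounds tested once at 40 uM; SAH formed was read by MTase-Glo luminescence.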
# Calls only; 0 = inactive; + = active, no number; ! = repeats disagree.
SMILES,Methyltransferases
CC(C)Cn1c(=O)c2ccc(C(=O)NC(C)C)cc2n2c(SCc3cccc(F)c3)nnc12,0
COc1ccc(OC)c(CN2C(=O)c3cc(-c4ccccc4)nn3CC2(C)C(=O)NCc2ccccc2)c1 (stereo unspecified),0
Cc1ccc(NC(=O)Cn2nc3n(CCCOC(C)C)c(=O)c4ccccc4n3c2=O)cc1C,0
CC(C)c1cc2c(c(O)c1O)[C@@]13CCCC(C)(C)[C@@H]1[C@H](OC3=O)C2=O,0
CC(C)CC(=O)OC[C@H]1O[C@@](COC(=O)CC(C)C)(O[C@H]2O[C@H](CO)[C@@H](O)[C@H](O)[C@H]2OC(=O)CC(C)C)[C@@H](OC(=O)CC(C)C)[C@@H]1O,0
COc1ccc(-c2n[nH]n3c2nc(=O)c2ccc(C(=O)NCc4ccccc4F)cc23)cc1,0
COc1ccc2cc(CNc3ccc(C)cc3)c(=O)n(CC(=O)Nc3cccc(C(F)(F)F)c3)c2c1,+
COc1ccccc1CNC(=O)C1CN(C(C)C)C(=O)N1 (stereo unspecified),0
Cc1ccc(CNC(=O)Cn2ccc3cc(S(=O)(=O)N4CCCCC4)ccc32)o1,0
CN1C(=O)c2cc(C(=O)NCCCN3CCCCC3)nn2CC1(C)C(=O)NC1CCCCCC1 (stereo unspecified),0
CCc1ccccc1NC(=O)c1ncn2c1C(=O)N(C1CC1)C(C)(C(=O)NC1CCCC1)C2 (stereo unspecified),0
O=C(c1ccc(Cl)cc1)N1CCN(c2ccnc3cc(Cl)ccc23)CC1,+
Cc1ccc(NC(=O)N2CCCN(CCn3nc4n(c3=O)CCCC4)CC2)cc1F,0
CN(C)c1ccc(CNC(=O)c2cc3n(n2)CC(C)(C(=O)NCc2ccccc2)N(C)C3=O)cc1 (stereo unspecified),0
CCCc1cc2c(-c3ccccc3)cc(=O)oc2cc1OCc1ccc(C(=O)O)o1,+
COc1cc(C(CO)C(OC2OC(CO)C(O)C(O)C2O)c2ccc(O)c(OC)c2)ccc1O (stereo unspecified),0
COc1ccc2cc3n(c2c1)CC(C)(C(=O)NC1CCCC1)N(Cc1cccnc1)C3=O (stereo unspecified),0
COc1cc(-c2cc(-c3cccc(O)c3)cnc2N)cc(OC)c1OC,0
COCCN1C(=O)c2nc3ccccc3n2CC1(C)C(=O)NC1CCCCC1 (stereo unspecified),0
c1cc(CN2CCCCC2)cc(OCCCNc2nc3ccccc3s2)c1,+
Cn1c(=O)c2ccc(C(=O)NC3CCCCC3)cc2n2c(=O)n(Cc3ccc(F)cc3)nc12,0
C=C1C(=O)OC2CC3(C)C(CC12)C(C)=CC(O)C3OC(C)=O (stereo unspecified),+
N#Cc1ccc(-c2cnc3[nH]cc(NC(=O)c4cccnc4)c3c2)cc1,+
CN(CCCN1C(=O)c2cc3occc3n2CC1(C)C(=O)NC1CCCCC1)C1CCCCC1 (stereo unspecified),0
COc1ccccc1CNC(=O)C1(C)Cn2cnc(C(=O)NC3CCCC3)c2C(=O)N1C1CC1 (stereo unspecified),0
SMILES,Methyltransferases
COC(=O)COc1cc2oc(=O)cc(-c3ccccc3)c2cc1Cl,0
COc1ccc(NC(=O)c2nc3sccn3c2-c2ccncc2)cc1,0
COC(=O)c1cc2n(n1)CC(C)(C(=O)NC1CCC(C)CC1)N(c1ccc(C(C)C)cc1)C2=O (stereo unspecified),0
CC1(C)CC[C@]2(C(=O)O[C@@H]3O[C@H](CO)[C@@H](O)[C@H](O)[C@H]3O)CC[C@]3(C)C(=CCC4[C@@]5(C)C[C@@H](O)[C@H](O)[C@@](C)(CO)C5CC[C@]43C)C2C1 (stereo partly specified),+
Cc1ccc(CN2C(=O)c3cc4oc(C)cc4n3CC2(C)C(=O)NC2CCCCCCC2)cc1 (stereo unspecified),0
COC(=O)c1ncn2c1C(=O)N(Cc1ccc(C)cc1)C(C)(C(=O)NC1CCCCCC1)C2 (stereo unspecified),0
COc1ccc(CN2C(=O)c3nc4ccccc4n3CC2(C)C(=O)NC2CCCCCC2)cc1 (stereo unspecified),0
CC(C)CNC(=O)c1ccc2c(=O)n(C(C)C)c3n[nH]c(=O)n3c2c1,0
CCCn1c(=O)c2ccc(C(=O)NC3CCCC3)cc2n2c(=O)n(CC(=O)Nc3ccc(C)c(C)c3)nc12,0
CCOC(=O)c1cc2n(n1)CC(C)(C(=O)NCc1ccccc1OC)N(CCc1ccc(SC)cc1)C2=O (stereo unspecified),0
COc1ccc(OC)c2c1cc1n2CC(C)(C(=O)NC2CCCC2)N(Cc2cccs2)C1=O (stereo unspecified),0
O=C(NCc1ccncc1)c1ccc(-c2ccsc2)nc1,0
CC(C)C1c2cccn2CCN1C(=O)Nc1cccc(Cl)c1 (stereo unspecified),0
CN1CCCN(C[C@@H]2CN(C(=O)c3ccn(C)n3)C[C@@H]2CO)CC1,0
Cc1ccc(CN2C(=O)c3ccc(-c4ccccc4)n3CC2(C)C(=O)NC2CCCCCCC2)cc1 (stereo unspecified),0
CCN1CCC[C@@H]1CNC(=O)c1ccc2c(c1)NC(=O)/C(=C/c1ccccc1F)S2,+
CCC(C(=O)NCc1ccc(Cl)cc1)n1ccc2cc(S(=O)(=O)N3CCCCC3)ccc21 (stereo unspecified),0
N#Cc1c(O)c2c(-c3ccc(-c4ccccc4O)cc3)csc2[nH]c1=O,+!
CCC(C(=O)N(C)Cc1ccc(OC)c2ncccc12)n1cccn1 (stereo unspecified),0
NS(=O)(=O)c1ccc(Nc2nc(OCC3CCCCC3)c3[nH]cnc3n2)cc1,+
CN1CCc2cccc3c2C1Cc1ccc(O)c(O)c1-3 (stereo unspecified),+
O=C(CCc1nnc2n(CCc3ccccc3)c(=O)c3ccccc3n12)NCCc1ccc(Cl)cc1,0
COc1ccccc1CNC(=O)C1(C)Cn2nc(-c3ccccc3)cc2C(=O)N1Cc1ccccc1OC (stereo unspecified),0
CC(C)n1nc(-c2ccc3oc(N)nc3c2)c2c(N)ncnc21,0
Cc1cn(-c2cc(NC(=O)c3ccc(C)c(Nc4nccc(-c5cnccn5)n4)c3)cc(C(F)(F)F)c2)cn1,0
SMILES,Methyltransferases
CC(C)CNC(=O)c1ccc2c(=O)n(C)c3nn(CC(=O)NCc4ccccc4)c(=O)n3c2c1,0
COc1cc(CC(COC2OC(CO)C(O)C(O)C2O)c2cc(/C=C/CO)cc(OC)c2O)ccc1O (stereo unspecified),0
CC1(C(=O)NC2CCCC2)Cn2c(ccc2-c2ccccc2)C(=O)N1CCCc1ccccc1 (stereo unspecified),0
CCC(C)NC(=O)c1ccc2c(=O)n(CC(C)C)c3nn(CC(=O)c4ccc(OC)cc4)c(=O)n3c2c1 (stereo unspecified),0
COc1ccc2nc(C[C@@H]3C[C@@H](C(C)C)[C@H](CNC(=O)NC4CCCCC4)C=C3C)[nH]c2c1,0
CCCn1c(=O)c2ccc(Cl)cc2n2c(=O)n(CC(=O)Nc3cccc(F)c3)nc12,0
CCOC(=O)c1cc2n(n1)CC(C)(C(=O)NCCOC)N(c1cc(Cl)ccc1OC)C2=O (stereo unspecified),0
Cc1ccc(CN2C(=O)c3nc4ccccc4n3CC2(C)C(=O)NC2CCCC(C)C2C)cc1 (stereo unspecified),0
CC1(C)CCC2(C(=O)OC3OC(COC4OC(CO)C(O)C(O)C4O)C(O)C(O)C3O)CCC3(C)C(=CCC4C5(C)CCC(OC6OCC(O)C(O)C6O)C(C)(C)C5CCC43C)C2C1O (stereo unspecified),0
O=C(CCc1nnc2n(Cc3ccc(F)cc3)c(=O)c3ccccc3n12)N1CCC(N2CCCCC2)CC1,+
COC(=O)c1ncn2c1C(=O)N(Cc1cccc(OC)c1OC)C(C)(C(=O)NC1CCCC1)C2 (stereo unspecified),0
C[C@H]1[C@H](C)CC[C@]2(C(=O)O)CC[C@]3(C)C(=CC[C@@H]4[C@@]5(C)C[C@@H](O)[C@H](O)[C@@](C)(CO)[C@@H]5CC[C@]43C)[C@H]12,0
c1ccc(N2CCN(CCc3nn[nH]n3)CC2)cc1,0
CN1C(=O)c2cc(C(=O)NCc3ccc4c(c3)OCO4)nn2CC1(C)C(=O)NCc1ccccc1 (stereo unspecified),0
Cc1nnc(C[C@@H]2C=C(c3ccc(Cl)cc3)c3ccccc3-n3c(C)nnc32)o1,+
